# Active and inactive are the calls of the source. Calls follow the shape of the full dose curve.
# Experiment: NSCLC 2 Cell Viability Secondary Assay for qHTS Assay for Epigenetic Modulators
# Conditions: NSCLC 2 viability, MTS absorbance, 4 days
# From the text: NIH Molecular Libraries Screening Centers Network [MLSCN] NIH Chemical Genomics Center [NCGC] MLSCN Grant: 1 X01 MH079860-01 Assay Provider: Elisabeth D. Martinez, University of Texas SW Medical Center NCGC Assay Overview: This secondary assay characterizes selected actives identified in the qHTS of the Locus Derepression (LDR) assay (PubChem AID 597). The LDR assay detects the derepression of a GFP reporter that is stably integrated in a region of the genome of murine c127i mammary cells that is presumably silenced. Compounds that cause derepression of the locus to express GFP are identified by enumerating GFP positive cells using a laser-scanning microplate cytometer. […] NSCLC 2 cell viability was measured using Cell Titer 96 AQueous One (Promega), an assay which detects the ability of metabolically active cells to reduce a tetrazolium salt substrate (MTS), into a soluble formazan product that can be measured by colorimetry.
# NCGC Assay Protocol Summary NSCLC 2 cells were plated in 96-well flat bottom tissue culture dishes (Corning) and grown overnight at 37 C and 5% CO2, then treated with compounds, incubated 4 days, and assayed for viability using the Cell Titer 96 AQueous One kit (Promega) according to the manufacturer's protocol. Absorbance at 490 nm and 650 nm (reference) was measured by a Spectra Max (Molecular Devices). […]
smiles,measurement,value
CN1CSC(=S)N(C)C1,outcome,inactive

# — PubChem BioAssay AID1037 (National Center for Advancing Translational Sciences (NCATS), 2008)
